Results published in PubChem BioAssay AID1851 (National Center for Advancing Translational Sciences (NCATS), 2009).
Among all 16,000 compounds or so, about 5,800 (36%) were called active. Inconclusive results (about 23%) are left out. This is one part of the list. A number with no mark means an inactive call. Calls follow the shape of the dose curve; as a rule, active = well fitted curve in the direction sought with a large enough effect; inconclusive = small, poorly fitted or top-dose-only effect, or effect the other way; inactive = no such curve, though single readings can be large or run the other way.
% is scaled to controls: 0 for no effect and ±100 for the full control effect.

What follows are molecules tested against Cytochrome P450 2C19 (Homo sapiens) (UniProt P33261) (assay: Cytochrome panel assay with activity outcomes). Settings: recombinant CYP, pro-luciferin dealkylation, luminescence, p450-cyp2c19; series mostly up to 57.1 µM; activity, negative = inhibition: at the top concentration.
Chain of Cytochrome P450 2C19 (Homo sapiens) (P33261 whole entry, looked up): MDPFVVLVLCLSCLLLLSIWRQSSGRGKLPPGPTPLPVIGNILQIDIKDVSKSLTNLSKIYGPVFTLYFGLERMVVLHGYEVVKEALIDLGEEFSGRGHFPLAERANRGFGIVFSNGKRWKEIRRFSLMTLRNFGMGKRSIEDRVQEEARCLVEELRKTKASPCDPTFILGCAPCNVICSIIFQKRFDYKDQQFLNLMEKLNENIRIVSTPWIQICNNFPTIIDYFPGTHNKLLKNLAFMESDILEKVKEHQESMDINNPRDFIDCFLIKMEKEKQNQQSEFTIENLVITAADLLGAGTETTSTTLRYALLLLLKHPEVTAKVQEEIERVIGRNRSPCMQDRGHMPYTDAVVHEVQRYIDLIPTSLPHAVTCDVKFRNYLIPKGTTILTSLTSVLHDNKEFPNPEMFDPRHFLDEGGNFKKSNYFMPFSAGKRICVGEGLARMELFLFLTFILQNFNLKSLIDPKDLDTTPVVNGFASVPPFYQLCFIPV
For `O=C(c1cc(C(F)(F)F)cc(C(F)(F)F)c1)N1CCC[C@@]2(CCN(Cc3ccncc3)C2)C1`, the AC50 was 0.2 µM (active). In the case of `Cc1cccc2cc(=O)[nH]c(C)c12`, the “activity, negative = inhibition” value is reported as -20%. `NC(N)=N/N=C(/c1ccccc1)c1ccc(O)cc1O` was tested, and the activity, negative = inhibition was -16.1% [at 11.4 µM]. `Cc1ccc(C)c(NC(=O)C2C3CCCC2C3c2ccccc2)c1` (centres undefined) was tested, and the “activity, negative = inhibition” value was -1.2%. In the case of `Cc1cnc(CNc2cc(-c3ccccc3C)ncn2)cn1`, the “activity, negative = inhibition” value is reported as -37.5%. In the case of `CC[N+](CC)(CC)CCOc1cccc(OCC[N+](CC)(CC)CC)c1OCC[N+](CC)(CC)CC`, the activity, negative = inhibition is reported as 33.1% [at 25.6 µM]. For `CC1=NN(c2ccc(S(=O)(=O)O)cc2)C(=O)/C1=C\c1ccc(Cl)cc1`, the “activity, negative = inhibition” value was -11.1% [at 11.4 µM]. For `COc1ccc(CCCC(=O)NC2CCCCC2)cc1`, the AC50 was 3.16 µM (active). With `O=S(Cc1ccccc1)CC(O)(c1ccccc1)c1ccccc1` (centres undefined) the AC50 was 5.01 µM (active). For `O=C1Oc2ccccc2C2(O)C3CCCCCC3C12` (centres undefined), the AC50 was 1.41 µM (active). `CNc1oc(-c2cccs2)nc1C#N` was tested, and the “activity, negative = inhibition” value was -24%. With `Cc1ccc(-c2cccc(OC(=O)c3ccccc3F)c2)cc1` the AC50 was 2.51 µM (active). `CN(C)CCCN1c2ccccc2Sc2ccc3ccccc3c21` was tested, and the AC50 was 1 µM (active). For `COc1ccc([N+](=O)[O-])cc1N(CC(O)CN(CC(C)C)CC(C)C)S(=O)(=O)c1ccccc1` (centres undefined), the AC50 was 6.31 µM (active). With `Cc1noc(C)c1-c1ccc2ncnc(NCc3ccccc3)c2c1` the AC50 was 7.94 µM (active). For `CN1CCC2(CC1)CCN(S(=O)(=O)c1ccccc1)CC2`, the “activity, negative = inhibition” value was 2.37%. `CC(=O)Nc1ccc(S(=O)(=O)N=S(C)C)cc1` gave an activity, negative = inhibition of 14.7% [at 11.4 µM]. In the case of `O=C(CSc1nc2ccccc2c(=O)n1NC(=O)Cc1ccccc1)NCc1ccccc1Cl`, the AC50 is reported as 0.794 µM (active). In the case of `COc1ccc(N2C(=O)NC(NC(=O)c3ccncc3)(C(F)(F)F)C2=O)cc1` (centres undefined), the AC50 is reported as 6.31 µM (active). `c1ccc(C2OCC3(CO2)COC(c2ccccc2)OC3)cc1` (centres undefined) was tested, and the AC50 was 2.51 µM (active). `C=CC[C@@H]1C=C[C@H](O/N=C(\C)CCN2CCc3nc(-c4ccccc4)c(-c4ccccc4)cc3C2)[C@H](CO)O1` gave an activity, negative = inhibition of -25.6% [at 11.4 µM]. With `CO[C@@H]1/C=C\CC(=O)N[C@@H](C)C(=O)OC[C@@H](OC)[C@H](C)CCCC(=O)OC[C@H]1C` the activity, negative = inhibition was -3.19% [at 11.4 µM]. With `Cc1cccc(CNc2ccnc(-c3cccnc3)n2)c1` the AC50 was 2.51 µM (active). In the case of `COc1ccccc1CN1CC2(CCN(S(C)(=O)=O)CC2)C1`, the “activity, negative = inhibition” value is reported as 20.8%. `CCCCN(CC)S(=O)(=O)c1ccc(C(=O)Nc2nnc(CSC)o2)cc1` was tested, and the “activity, negative = inhibition” value was -8.71%. With `COc1ccc2nc(NC(=O)C3CCN(S(=O)(=O)c4cccc5nsnc45)CC3)sc2c1` the AC50 was 1.41 µM (active). With `Cc1ccc(-n2c(C)cc(C(=S)N3CCOCC3)c2C)cc1C` the AC50 was 0.891 µM (active). In the case of `O=C(COc1ccccc1Cl)NC(=S)Nc1cccc(NC(=O)c2ccccc2Cl)c1`, the AC50 is reported as 0.631 µM (active). `O=C(Cc1ccccc1)NC1CCN(S(=O)(=O)c2ccc(C(=O)O)cc2)CC1` was tested, and the “activity, negative = inhibition” value was -16.9%. For `CCc1ccc(C(=O)CN(C#N)c2nc(C)cc(C)n2)cc1`, the AC50 was 10 µM (active). For `O=C(c1ccncc1)N1CCC2(CC1)CN(c1ccccc1)C2`, the AC50 was 0.316 µM (active). For `Cc1nc(NC(=O)c2ccccc2)sc1-c1csc(Nc2ccc(Cl)cc2Cl)n1`, the AC50 was 0.355 µM (active). In the case of `O=C(c1cccc(F)c1)N1CCC2(CC1)CCN(c1ccccc1)CC2`, the “activity, negative = inhibition” value is reported as -28.2%. In the case of `CC(C)CO/N=C1/C[C@@H](O)[C@@H](O)[C@@H]2[C@@H]3C(=O)N(C[C@@H]4CCCO4)C(=O)[C@H]3CC[C@H]12`, the activity, negative = inhibition is reported as 24.8% [at 11.4 µM]. For `c1ccc(CNc2ccnc(-c3cccnc3)n2)cc1`, the AC50 was 2.51 µM (active). `NC(=NCCC[C@H](N)C(=O)O)NO` was tested, and the “activity, negative = inhibition” value was 13.3%. With `Cc1cc(C)c(-c2cc([C@H](C)O/N=C3/[C@H]4OC4[C@@H](O)[C@H]4[C@H]3CCn3c(=O)n(-c5ccccc5)c(=O)n34)on2)c(C)c1` (some centres undefined) the “activity, negative = inhibition” value was -40% [at 11.4 µM]. For `CC1(C)O[C@H]2[C@@H](c3[nH]nc4c(=O)[nH]c(=O)[nH]c34)OC[C@H]2O1`, the activity, negative = inhibition was 9.71% [at 11.4 µM]. With `Cn1c(=O)cc(OCCCC(=O)N2CCN(c3ccccc3)CC2)c2ccccc21` the AC50 was 1.26 µM (active). In the case of `O=C(c1ccccc1NS(=O)(=O)c1cccc([N+](=O)[O-])c1)N1CCOCC1`, the “activity, negative = inhibition” value is reported as -8.87%. With `Cc1ccc2nc(SCC(=O)NCc3cccs3)c(C#N)cc2c1` the “activity, negative = inhibition” value was 13.8%. `COc1ccc(C(=S)Nc2ccccc2)cc1` was tested, and the AC50 was 3.98 µM (active). `COc1ccc(C(=O)Nc2cc(Cl)ccc2OC(=O)c2ccc(OC)cc2)cc1` was tested, and the AC50 was 3.55 µM (active). In the case of `c1cc(CNCCCN2CCOCC2)ccn1`, the AC50 is reported as 7.94 µM (active).
